# Measured values taken from PubChem BioAssay (NCI).
# Several values for one entry are separate records, joined by “and”; a condition that tells them apart may be missing. Equal values may be shown once. Compounds without any hit were thinned out: in the full panel of roughly 79,000, 15% have a hit. The source holds several records for some structures; these can differ, active in one and inactive in another. Activity calls are given as the source filed them. Rule as the data show it: active = growth inhibition above about 70%; inactive = the rest.
# Key:
# [1] = NCI Yeast Anticancer Drug Screen. Data for the rad52 strain (AID 147);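 also: 0% = growth of vehicle-treated control cultures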; settings: S. cerevisiae rad52 mutant growth inhibition, stronger effect = higher value
# How it was run: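 DNA repair-defective yeast; compound exposure; growth scored against vehicle controls.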
# [2] = NCI Yeast Anticancer Drug Screen. Data for the wt1 strain (AID 149);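 also: 0% = growth of vehicle-treated wt1 cultures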; settings: S. cerevisiae wt1 strain (SPY 50644) growth inhibition, stronger effect = higher value
# How it was run: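 Using yeast strain wt1, compound-induced growth inhibition was determined against vehicle-treated cultures.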
# [3] = NCI Yeast Anticancer Drug Screen. Data for the rad50EPP+ strain (AID 151);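 also: 0% = growth of vehicle-treated control cultures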; settings: S. cerevisiae rad50 mutant strain, stronger effect = higher value
# How it was run: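 rad50EPP+ yeast treated with test compounds. Readout: growth vs vehicle control.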
# [4] = NCI Yeast Anticancer Drug Screen. Data for the mgt1 strain (AID 153); settings: S. cerevisiae mgt1 mutant growth inhibition, stronger effect = higher value
# How it was run: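 Growth inhibition relative to vehicle controls was scored for the mgt1 yeast strain after compound exposure.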
# [5] = NCI Yeast Anticancer Drug Screen. Data for the rad50 strain (AID 155);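 also: 0% = growth of vehicle-only cultures of the same strain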; settings: S. cerevisiae rad50 strain growth inhibition, stronger effect = higher value
# How it was run: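 Relative growth inhibition (compound vs vehicle) was measured in yeast with a defined repair-gene alteration.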
# [6] = NCI Yeast Anticancer Drug Screen. Data for the mec2-1 strain (AID 157); settings: S. cerevisiae mec2-1 strain, stronger effect = higher value
# How it was run: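 Growth inhibition is read against vehicle-treated controls after compound exposure of the mec2-1 yeast strain, which is defective in DNA damage repair or cell cycle control.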
# [7] = NCI Yeast Anticancer Drug Screen. Data for the rad14 strain (AID 159);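 also: 0% = growth of vehicle-treated control cultures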; settings: S. cerevisiae rad14 strain growth inhibition, stronger effect = higher value
# How it was run: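 Screen for anticancer potential: a yeast strain altered in DNA damage repair is grown with compound, and reduced growth is quantified against vehicle controls.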
# [8] = NCI Yeast Anticancer Drug Screen. Data for the sgs1 mgt1 strain (AID 161);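 also: 0% = growth of cultures given vehicle only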; settings: S. cerevisiae sgs1 mgt1 strain, stronger effect = higher value
# How it was run: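 Compounds are added to genetically altered yeast, and growth is compared with cultures given vehicle alone to give percent inhibition.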
# [9] = NCI Yeast Anticancer Drug Screen. Data for the CLN2oe strain (AID 163);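 also: 0% = growth of vehicle-only control cultures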; settings: S. cerevisiae CLN2oe strain, stronger effect = higher value
# How it was run: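 Compound-treated yeast; growth vs vehicle ctrl = % inhibition. Genetically altered strain (cell-cycle control).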
# [10] = NCI Yeast Anticancer Drug Screen. Data for the cln2 rad14 strain (AID 165);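 also: 0% = growth equal to vehicle treated cultures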; settings: S. cerevisiae cln2 rad14 strain, stronger effect = higher value
# How it was run: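 Growth inhibition, relative to vehicle-treated controls, is the read-out. The test organism is a yeast strain with defined genetic alterations, cln2 rad14.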
# [11] = NCI Yeast Anticancer Drug Screen. Data for the bub3 strain (AID 167); settings: S. cerevisiae bub3 mutant strain, stronger effect = higher value
# How it was run: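 Screening used yeast with an engineered genetic alteration affecting cell cycle control. Compound-exposed cultures were compared with vehicle cultures, and reduced growth was taken as inhibition.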
# [12] = NCI Yeast Anticancer Drug Screen. Data for the wt2 strain (AID 169);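 also: 0% = growth of vehicle-treated yeast cultures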; settings: S. cerevisiae wt2 strain growth inhibition, stronger effect = higher value
# How it was run: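 Compound exposure of yeast; growth compared with vehicle controls; inhibition reported.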
# [13] = NCI Yeast Anticancer Drug Screen. Data for the mlh1 strain (AID 171);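 also: 0% = growth of vehicle-treated control cultures of the same strain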; settings: S. cerevisiae mlh1 strain growth inhibition, stronger effect = higher value
# How it was run: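 Compounds are applied to a genetically altered yeast strain, and its growth is compared with that of vehicle-treated cultures to give percent inhibition.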
# [14] = NCI Yeast Anticancer Drug Screen. Data for the sgs1 strain (AID 173);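 also: 0% = growth of vehicle-only control cultures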; settings: S. cerevisiae sgs1 mutant, stronger effect = higher value
# How it was run: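 Compounds applied to genetically altered yeast; growth compared with vehicle-treated cultures to give % inhibition.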
# [15] = NCI Yeast Anticancer Drug Screen. Data for the mlh1 rad18 strain (AID 175); settings: S. cerevisiae mlh1 rad18 strain growth inhibition, stronger effect = higher value
# How it was run: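 Cells of a genetically altered yeast strain, deficient in DNA damage repair, were treated with compound. Their growth was then compared with that of vehicle-treated cultures to give inhibition.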
# [16] = NCI Yeast Anticancer Drug Screen. Data for the rad18 strain (AID 177); settings: S. cerevisiae rad18 mutant growth inhibition, stronger effect = higher value
# How it was run: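 Compounds are applied to a repair-deficient yeast strain, and growth is compared with that of vehicle-treated cultures to give percent inhibition.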
# [17] = at 5.0 µM (retest, dose inferred, filed as 0.5)
# [18] = at 50.0 µM (retest, dose inferred, filed as 5.0)
structure (smiles),measurement,setting,value
O=C(O)C1C2C=CC(C2)C1c1ccccc1 (stereo not drawn),growth inhibition,[1]; at 1.2 µM,-1% (inactive)
same,growth inhibition,[1]; at 3.7 µM,0% (inactive)
same,growth inhibition,[1]; at 11.0 µM,-2% (inactive)
same,growth inhibition,[1]; at 33.0 µM,-3% (inactive)
same,growth inhibition,[1]; at 100.0 µM,5% (inactive)
same,growth inhibition,[2]; at 1.2 µM,-3% (inactive)
same,growth inhibition,[2]; at 3.7 µM,-1% (inactive)
same,growth inhibition,[2]; at 11.0 µM,-3% (inactive)
same,growth inhibition,[2]; at 33.0 µM,-9% (inactive)
same,growth inhibition,[2]; at 100.0 µM,1% (inactive)
same,growth inhibition,[3]; at 1.2 µM,-6% (inactive)
same,growth inhibition,[3]; at 3.7 µM,-8% (inactive)
same,growth inhibition,[3]; at 11.0 µM,-6% (inactive)
same,growth inhibition,[3]; at 33.0 µM,-5% (inactive)
same,growth inhibition,[3]; at 100.0 µM,0% (inactive)
same,growth inhibition,[4]; at 1.2 µM,-1% (inactive)
same,growth inhibition,[4]; at 3.7 µM,-1% (inactive)
same,growth inhibition,[4]; at 11.0 µM,-4% (inactive)
same,growth inhibition,[4]; at 33.0 µM,-5% (inactive)
same,growth inhibition,[4]; at 100.0 µM,2% (inactive)
same,growth inhibition,[5]; at 1.2 µM,-1% (inactive)
same,growth inhibition,[5]; at 3.7 µM,26% (inactive)
same,growth inhibition,[5]; [17],-1% (inactive)
same,growth inhibition,[5]; at 11.0 µM,1% (inactive)
same,growth inhibition,[5]; at 33.0 µM,0% (inactive)
same,growth inhibition,[5]; [18],4% (inactive)
same,growth inhibition,[5]; at 50.0 µM,10.9% (inactive) and 4.35% (inactive)
same,growth inhibition,[5]; at 100.0 µM,17% (inactive)
same,growth inhibition,[6]; at 1.2 µM,0% (inactive)
same,growth inhibition,[6]; at 3.7 µM,0% (inactive)
same,growth inhibition,[6]; [17],-1% (inactive)
same,growth inhibition,[6]; at 11.0 µM,0% (inactive)
same,growth inhibition,[6]; at 33.0 µM,-1% (inactive)
same,growth inhibition,[6]; [18],3% (inactive)
same,growth inhibition,[6]; at 50.0 µM,1.4% (inactive) and 9.7% (inactive)
same,growth inhibition,[6]; at 100.0 µM,9% (inactive)
same,growth inhibition,[7]; at 1.2 µM,-5% (inactive)
same,growth inhibition,[7]; at 3.7 µM,-7% (inactive)
same,growth inhibition,[7]; at 11.0 µM,-10% (inactive)
same,growth inhibition,[7]; at 33.0 µM,-11% (inactive)
same,growth inhibition,[7]; at 100.0 µM,-4% (inactive)
same,growth inhibition,[8]; [17],-3% (inactive)
same,growth inhibition,[8]; [18],3% (inactive)
same,growth inhibition,[8]; at 50.0 µM,7% (inactive) and -6.6% (inactive)
same,growth inhibition,[9]; at 1.2 µM,-4% (inactive)
same,growth inhibition,[9]; at 3.7 µM,-10% (inactive)
same,growth inhibition,[9]; at 11.0 µM,-4% (inactive)
same,growth inhibition,[9]; at 33.0 µM,-6% (inactive)
same,growth inhibition,[9]; at 100.0 µM,5% (inactive)
same,growth inhibition,[10]; [17],-5% (inactive)
same,growth inhibition,[10]; [18],-5% (inactive)
same,growth inhibition,[10]; at 50.0 µM,-0.2% (inactive) and 0.6% (inactive)
same,growth inhibition,[11]; at 1.2 µM,6% (inactive)
same,growth inhibition,[11]; at 3.7 µM,20% (inactive)
same,growth inhibition,[11]; [17],34% (inactive)
same,growth inhibition,[11]; at 11.0 µM,45% (inactive)
same,growth inhibition,[11]; at 33.0 µM,73% (active)
same,growth inhibition,[11]; [18],93% (active)
same,growth inhibition,[11]; at 50.0 µM,30.1% (inactive) and 95.9% (active)
same,growth inhibition,[11]; at 100.0 µM,85% (active)
same,growth inhibition,[12]; at 1.2 µM,-2% (inactive)
same,growth inhibition,[12]; at 3.7 µM,5% (inactive)
same,growth inhibition,[12]; at 11.0 µM,-4% (inactive)
same,growth inhibition,[12]; at 33.0 µM,-3% (inactive)
same,growth inhibition,[12]; at 100.0 µM,8% (inactive)
same,growth inhibition,[13]; at 1.2 µM,-1% (inactive)
same,growth inhibition,[13]; at 3.7 µM,0% (inactive)
same,growth inhibition,[13]; at 11.0 µM,1% (inactive)
same,growth inhibition,[13]; at 33.0 µM,0% (inactive)
same,growth inhibition,[13]; at 100.0 µM,11% (inactive)
same,growth inhibition,[14]; at 1.2 µM,-5% (inactive)
same,growth inhibition,[14]; at 3.7 µM,-5% (inactive)
same,growth inhibition,[14]; at 11.0 µM,-5% (inactive)
same,growth inhibition,[14]; at 33.0 µM,6% (inactive)
same,growth inhibition,[14]; at 100.0 µM,40% (inactive)
same,growth inhibition,[15]; [17],-3% (inactive)
same,growth inhibition,[15]; [18],5% (inactive)
same,growth inhibition,[15]; at 50.0 µM,10.6% (inactive) and 6.5% (inactive)
same,growth inhibition,[16]; at 1.2 µM,-1% (inactive)
same,growth inhibition,[16]; at 3.7 µM,-3% (inactive)
same,growth inhibition,[16]; at 11.0 µM,-2% (inactive)
same,growth inhibition,[16]; at 33.0 µM,10% (inactive)
same,growth inhibition,[16]; at 100.0 µM,60% (inactive)
